In the supplement of paper PMC3545927:
The list shows a part of the results. No count for the full screen is at hand.

Molecular target: furin, P09958
Assay: furin cleavage Z-score vs untreated control; higher = more cleavage, active = 3.5 or more, inactive = 1 or less, 8 variable residues between constant flanks
Outline: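 In 50 mM HEPES pH 7.5 with CaCl2 and NaCl, purified furin was incubated with bead-anchored 8-mer peptide–cDNA fusions at 1:10 enzyme:substrate in 0.01 ml. Incubation times were 7.5, 15 and 30 min. DNA set free by cleavage was adapter-tagged by PCR and sequenced, with read counts taken as abundance. Log counts relative to furin-free reactions, after lowess adjustment and median absolute deviation scaling, form the cleavage Z-score.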

furin, P09958, sequence (P09958 whole entry): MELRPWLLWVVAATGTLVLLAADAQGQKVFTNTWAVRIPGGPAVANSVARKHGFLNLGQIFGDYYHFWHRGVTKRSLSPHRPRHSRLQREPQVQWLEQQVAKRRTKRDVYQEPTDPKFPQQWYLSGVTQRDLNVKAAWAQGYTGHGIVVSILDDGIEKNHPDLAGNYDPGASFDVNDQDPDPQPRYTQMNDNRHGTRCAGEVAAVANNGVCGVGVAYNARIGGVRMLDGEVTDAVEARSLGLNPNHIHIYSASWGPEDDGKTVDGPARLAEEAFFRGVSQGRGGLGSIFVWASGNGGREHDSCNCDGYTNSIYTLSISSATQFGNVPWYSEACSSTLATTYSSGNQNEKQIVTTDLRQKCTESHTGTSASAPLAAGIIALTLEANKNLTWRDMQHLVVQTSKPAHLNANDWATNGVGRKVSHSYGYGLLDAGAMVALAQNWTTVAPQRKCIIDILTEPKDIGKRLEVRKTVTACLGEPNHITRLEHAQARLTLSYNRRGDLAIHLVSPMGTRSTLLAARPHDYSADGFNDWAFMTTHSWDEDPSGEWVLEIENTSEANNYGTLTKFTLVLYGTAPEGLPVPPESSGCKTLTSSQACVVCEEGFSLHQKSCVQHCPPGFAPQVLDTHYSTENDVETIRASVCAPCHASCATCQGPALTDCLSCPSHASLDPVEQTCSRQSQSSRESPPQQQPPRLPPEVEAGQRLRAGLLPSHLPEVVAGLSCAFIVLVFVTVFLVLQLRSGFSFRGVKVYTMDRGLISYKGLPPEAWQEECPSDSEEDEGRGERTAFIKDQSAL

Sequence	furin cleavage Z-score (7.5 min)	furin cleavage Z-score (15 min)	furin cleavage Z-score (30 min)
CAVVCCSWSYAGNASASA [HC2048]	-1.44 (inactive)	-0.879 (inactive)	-0.0857 (inactive)
CANDSRLKRQAGNASASA [FS-1038]	6.07 (active)	5.6 (active)	6.15 (active)
CAILWRLKRQAGNASASA [FS-1215]	10.9 (active)	9.84 (active)	7.41 (active)
CANDSRHLRNAGNASASA [FS-1647]	0.543 (inactive)	0.626 (inactive)	1.57
CAFRARQIRYAGNASASA [FS-419]	2.8	5.19 (active)	2.15
CAVVCRSMSYAGNASASA [HC90]	1.85	0.752 (inactive)	0.571 (inactive)
CALNKSFRRAAGNASASA [FS-354]	0.697 (inactive)	-0.445 (inactive)	1.37
CAFRARFRRLAGNASASA [FS-526]	10.4 (active)	12.1 (active)	9.87 (active)
CAFSHRQVRYAGNASASA [FS-929]	0.403 (inactive)	1.8	2.61
CANRARFRRAAGNASASA [FS-64]	8.77 (active)	9.51 (active)	7.84 (active)
CADCTTPCSGAGNASASA [HC1951]	0.95 (inactive)	0.00642 (inactive)	1.2
CAMEECSQVLAGNASASA [HC1750]	1.44	-0.739 (inactive)	1.26
CAFLTRVEAQAGNASASA [HC585]	-0.981 (inactive)	1.44	-1 (inactive)
CAVPERCRRQAGNASASA [FS-1580]	6.62 (active)	9.1 (active)	6.98 (active)
CAVGDLCGSVAGNASASA [HC299]	-0.438 (inactive)	-0.375 (inactive)	1.2
CALPKRVRRQAGNASASA [FS-1029]	11.3 (active)	12.3 (active)	8.74 (active)
CAVPYFVRVQAGNASASA [HC615]	-1.87 (inactive)	0.165 (inactive)	-0.325 (inactive)
CALPYLVAYQAGNASASA [HC952]	0.718 (inactive)	-1.65 (inactive)	-1.41 (inactive)

Sequence	furin cleavage Z-score (7.5 min)	furin cleavage Z-score (15 min)	furin cleavage Z-score (30 min)
CACSTRVRRQAGNASASA [FS-120]	11 (active)	8.81 (active)	7.5 (active)
CATTPCSPSWAGNASASA [HC1899]	0.637 (inactive)	0.489 (inactive)	-0.787 (inactive)
CAPEFFTELDAGNASASA [HC1220]	-0.864 (inactive)	-0.533 (inactive)	-1.32 (inactive)
CAFVQRVFRDAGNASASA [FS-776]	-0.109 (inactive)	-0.244 (inactive)	0.515 (inactive)
CAQRQPFPRDAGNASASA [FS-951]	0.0863 (inactive)	0.099 (inactive)	-1.03 (inactive)
CALQERVPRDAGNASASA [FS-1366]	7.28 (active)	7.82 (active)	7.62 (active)
CAAVQRVPRDAGNASASA [FS-1312]	6.89 (active)	6.58 (active)	5.33 (active)
CAVVCCWMSYAGNASASA [HC107]	-0.895 (inactive)	0.873 (inactive)	-1.73 (inactive)
CASQPCSAHLAGNASASA [HC2502]	-0.0566 (inactive)	0.435 (inactive)	0.0846 (inactive)
CARARRDAGPAGNASASA [FS-3150]	10.1 (active)	11.6 (active)	7.77 (active)
CARARRGPSPAGNASASA [FS-2131]	-1.25 (inactive)	-0.123 (inactive)	-0.828 (inactive)
CARARRGLRGAGNASASA [FS-1817]	1.71	0.637 (inactive)	3.32
CARHYKSASPAGNASASA [FS-1718]	-1.62 (inactive)	-1.27 (inactive)	-1.9 (inactive)
CARARRGTSGAGNASASA [FS-2646]	3.84 (active)	5.25 (active)	5.55 (active)
CARARRDHFSAGNASASA [FS-2642]	1.38	1.33	3.76 (active)
CARARRGGGSAGNASASA [FS-2645]	-0.34 (inactive)	-0.574 (inactive)	0.0356 (inactive)
CARARRSASPAGNASASA [FS-2481]	8.11 (active)	8.29 (active)	5.23 (active)
